Measurements taken from PubChem BioAssay (NCI).
The panel holds about 83,000 compounds, 20% with a hit somewhere; the sample as a whole holds those more often.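 How to read the values: 0–100, growth inhibition (40 = 60% inhibited); 0, no net growth; -100 to 0, cell death (-40 = 40% of starting cells died; -100 = all dead).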 Calls of active or inactive are those of the source. Rule for the calls: active = growth percent below 10; inactive = the rest.

Key:
Assay in all cases: NCI-60 one-dose screen, 48 h (100 = growth as untreated, 0 = no growth, -100 = all killed)
Conditions in all cases: 10 µM unless noted
T-47D breast = system: T-47D breast
BT-549 breast = system: BT-549 breast
MDA-MB-435 melanoma = system: MDA-MB-435 melanoma
SW-620 colon = system: SW-620 colon
MCF7 breast = system: MCF7 breast
HCT-116 colon = system: HCT-116 colon
HCC-2998 colon = system: HCC-2998 colon
KM12 colon = system: KM12 colon

Measured: growth

O=C1CC(c2nc3ccccc3s2)CN1C1CCCCC1 (centres undefined)
inactive: T-47D breast 88.2% | BT-549 breast 97.1% | MDA-MB-435 melanoma 107% | SW-620 colon 107% | MCF7 breast 89.1% | HCT-116 colon 108% | HCC-2998 colon 95.2% | KM12 colon 98%

CCCCOc1ccc(NC(=O)n2nc(NC(C)=O)c3cc(NC(C)=O)ccc32)cc1
inactive: T-47D breast 83.2% | BT-549 breast 81% | MDA-MB-435 melanoma 92.3% | SW-620 colon 121% | MCF7 breast 91.9% | HCT-116 colon 88.8% | HCC-2998 colon 101% | KM12 colon 111%

CN1CCCCC1CCN1c2ccccc2Sc2ccc(Br)cc21 (centres undefined)
inactive: T-47D breast 77.9% | BT-549 breast 68.5% | MDA-MB-435 melanoma 20.4% | SW-620 colon 79.6% | MCF7 breast 21% | HCT-116 colon 28.8% | HCC-2998 colon 51.3% | KM12 colon 60.7%

COc1ccc2nc(NC(=O)c3cccnc3Nc3cc(OC)c(OC)c(OC)c3)sc2c1
active: T-47D breast -7.17% | BT-549 breast -90.5% | MDA-MB-435 melanoma 7.52% | MCF7 breast 8.16% | HCT-116 colon -2.4%
inactive: SW-620 colon 27.8% | HCC-2998 colon 77.8% | KM12 colon 11.9%

O=C(CO[N+](=O)[O-])Nc1ccc(C(=O)/C=C/c2ccc3c(c2)OCO3)cc1
inactive: T-47D breast 83% | BT-549 breast 87.6% | MDA-MB-435 melanoma 62.6% | SW-620 colon 47.8% | MCF7 breast 26.2% | HCC-2998 colon 69.2% | KM12 colon 35.9%
active: HCT-116 colon -5.9%

Fc1ccc(Cc2ccc(F)cc2)cc1
inactive: T-47D breast 101% | BT-549 breast 128% | MDA-MB-435 melanoma 114% | SW-620 colon 99.1% | MCF7 breast 99% | HCT-116 colon 102% | HCC-2998 colon 114% | KM12 colon 108%

CCOC(=O)c1nc(Nc2cc(C)[nH]n2)c2ccccc2n1
inactive: T-47D breast 82.3% | BT-549 breast 96.8% | MDA-MB-435 melanoma 96.8% | SW-620 colon 104% | MCF7 breast 81.5% | HCT-116 colon 76.6% | HCC-2998 colon 107% | KM12 colon 36.9%

O=C(/C=C/c1ccc(Cl)cc1)c1ccc(O)c(CN2CCN(c3cc4c(cc3F)c(=O)c(C(=O)O)cn4C3CC3)CC2)c1
inactive: T-47D breast 53.4% | BT-549 breast 46.3% | MDA-MB-435 melanoma 52% | SW-620 colon 47.8% | MCF7 breast 45.6% | HCT-116 colon 12.6% | HCC-2998 colon 59.4% | KM12 colon 59.3%

O=C1c2cc3c(cc2-c2c1c1cc(F)c(F)cc1c(=O)n2C[C@H](O)CO)OCO3
active: T-47D breast -9.55% | BT-549 breast 0.808% | MDA-MB-435 melanoma -11% | MCF7 breast 3.86% | HCT-116 colon 3.5% | KM12 colon 5.01%
inactive: SW-620 colon 11.7% | HCC-2998 colon 10.7%

CSc1nc2sc3c(c2c(=O)n1-c1ccc(C(C)C)cc1)CCC(=O)C3
active: T-47D breast -48.3% | BT-549 breast 3.97% | MDA-MB-435 melanoma -6.88% | SW-620 colon -30.3% | HCT-116 colon 2.14% | KM12 colon -42%
inactive: MCF7 breast 16% | HCC-2998 colon 16.5%

O=C(/C=C/c1ccc(Cl)cc1)/C=C/c1cc2ccccc2[nH]c1=O
active: MDA-MB-435 melanoma -1.71% | SW-620 colon 8.48% | MCF7 breast 5.22% | HCT-116 colon -55.7%
inactive: T-47D breast 48.7% | BT-549 breast 44.6% | HCC-2998 colon 73% | KM12 colon 28.3%

COc1cc(OC)c(/C=C/C(=O)c2c(OC)cc(OC)cc2OC)c(OC)c1
active: MDA-MB-435 melanoma -34.8% | SW-620 colon 8.71% | HCT-116 colon 8.7% | KM12 colon 9.29%
inactive: T-47D breast 13% | BT-549 breast 33.4% | MCF7 breast 19.5% | HCC-2998 colon 30.3%

CCCCCCCCCCCCS(=O)CC(C)O (centres undefined)
inactive: T-47D breast 98.2% | BT-549 breast 109% | MDA-MB-435 melanoma 96.3% | SW-620 colon 106% | MCF7 breast 93.2% | HCT-116 colon 109% | HCC-2998 colon 111% | KM12 colon 116%

COc1nc2c(cc1S(=O)(=O)c1ccccc1)CCc1c-2cnn1-c1ccc(Cl)cc1
inactive: T-47D breast 83.2% | BT-549 breast 109% | MDA-MB-435 melanoma 90.8% | SW-620 colon 93.1% | MCF7 breast 95.2% | HCT-116 colon 88.1% | HCC-2998 colon 92.9% | KM12 colon 109%

Cc1sc2nc3[nH]/c(=C\c4ccc(Cl)cc4)c(=O)n3c(=O)c2c1C
inactive: T-47D breast 103% | BT-549 breast 105% | MDA-MB-435 melanoma 98% | SW-620 colon 102% | MCF7 breast 100% | HCT-116 colon 102% | HCC-2998 colon 107% | KM12 colon 108%

COc1ccc(-c2nn(-c3ccccc3)cc2/C=C/C(=O)OCc2cn(-c3ccc(F)c(Cl)c3)nn2)cc1
inactive: T-47D breast 48.3% | BT-549 breast 101% | MDA-MB-435 melanoma 65.3% | SW-620 colon 100% | MCF7 breast 71% | HCT-116 colon 84.8% | HCC-2998 colon 98.7% | KM12 colon 93.9%

C=C1CCC2C3(C)COC(c4cccc(Cl)c4)OC3CCC2(C)C1/C=C/C1=CCOC1=O (centres undefined)
inactive: T-47D breast 27.7% | BT-549 breast 55.9% | MDA-MB-435 melanoma 79.4% | SW-620 colon 78.4% | MCF7 breast 42% | HCT-116 colon 28.9% | HCC-2998 colon 39.9% | KM12 colon 74.3%

O=C(N/N=C/c1ccc(O)cc1O)c1cccnc1
active: MCF7 breast 7.27%
inactive: T-47D breast 26.9% | BT-549 breast 59.5% | MDA-MB-435 melanoma 63.8% | SW-620 colon 44.6% | HCT-116 colon 29.8% | HCC-2998 colon 35.1% | KM12 colon 58.3%

Cc1cc(=O)oc2cc(Oc3nc(-c4ccc(Cl)cc4)cn4c(-c5ccc(Cl)cc5)cnc34)ccc12
inactive: T-47D breast 104% | BT-549 breast 89.4% | MDA-MB-435 melanoma 75.5% | SW-620 colon 66.7% | MCF7 breast 73.1% | HCT-116 colon 92.1% | HCC-2998 colon 106% | KM12 colon 81.2%

COc1cnc2c(c1)C(=O)c1c-2n(CCCN2CCNCC2)c(=O)c2cc([N+](=O)[O-])ccc12
inactive: BT-549 breast 21.7% | HCC-2998 colon 36.2%
active: T-47D breast -52.2% | MDA-MB-435 melanoma -92% | SW-620 colon -70% | MCF7 breast -63.5% | HCT-116 colon -93.6% | KM12 colon -75.5%

Cc1ccc(NC(=O)c2sc3nc4c(cc3c2N)C(=O)CCC4)cc1C
inactive: T-47D breast 24.1% | BT-549 breast 48.7% | SW-620 colon 18.9% | MCF7 breast 10.7% | HCT-116 colon 28.4% | HCC-2998 colon 27.3% | KM12 colon 19.5%
active: MDA-MB-435 melanoma -55.5%

O=c1c2cccc3c(NC4CCCCC4)ccc(c32)c2nc3ccccc3n12
inactive: T-47D breast 32.5% | BT-549 breast 94.1% | MDA-MB-435 melanoma 103% | SW-620 colon 80.1% | MCF7 breast 13.5% | HCT-116 colon 85.3% | HCC-2998 colon 51.7% | KM12 colon 81.1%

Cc1csc2ccc(Cl)cc12
inactive: T-47D breast 104% | BT-549 breast 104% | MDA-MB-435 melanoma 103% | SW-620 colon 102% | MCF7 breast 98.3% | HCT-116 colon 106% | HCC-2998 colon 109% | KM12 colon 111%

CN(C)CC(=O)Nc1ccc(Cn2nnc3c2C(=O)c2nnn(Cc4ccc(NC(=O)CN(C)C)cc4)c2C3=O)cc1
active: T-47D breast -51.7% | BT-549 breast -89.7% | MDA-MB-435 melanoma -87.5% | SW-620 colon -27.3% | MCF7 breast -61.6% | HCT-116 colon -87.7% | HCC-2998 colon -51.2% | KM12 colon -54.6%

CC1=N/C(=C\c2cccc(Br)c2)C(=O)O1
inactive: T-47D breast 97.3% | BT-549 breast 109% | MDA-MB-435 melanoma 107% | SW-620 colon 104% | MCF7 breast 102% | HCT-116 colon 103% | HCC-2998 colon 111% | KM12 colon 106%

COc1ccc(-c2cc(-c3cccnc3)nc3sc4c(=O)n(-c5ccc(C)cc5)cnc4c23)cc1OC
inactive: T-47D breast 98.7% | BT-549 breast 100% | MDA-MB-435 melanoma 98.7% | SW-620 colon 96.2% | MCF7 breast 97% | HCT-116 colon 99.1% | HCC-2998 colon 109% | KM12 colon 101%

Cc1ccc(S(=O)(=O)N(CCc2ccc(Cl)cc2)S(=O)(=O)c2ccc(C)cc2)cc1
inactive: T-47D breast 82% | BT-549 breast 98.8% | MDA-MB-435 melanoma 95.4% | SW-620 colon 101% | MCF7 breast 87.9% | HCT-116 colon 93.3% | HCC-2998 colon 88.1% | KM12 colon 91.7%

CC[C@H](Nc1ncnc(N)c1C(N)=O)c1nc2cccc(NCc3ccc(C(=O)NO)cc3)c2c(=O)n1-c1ccccc1
inactive: T-47D breast 42.1% | BT-549 breast 88.6% | MDA-MB-435 melanoma 81.8% | SW-620 colon 66.8% | MCF7 breast 82.8% | HCT-116 colon 67% | HCC-2998 colon 86.1% | KM12 colon 89.6%

CCC(C)[C@@H]1NC(=O)[C@@H]2CCCN2C(=O)[C@H](Cc2ccccc2)NC(=O)[C@@H]2CCCN2C(=O)[C@H](Cc2ccccc2)NC(=O)[C@@H]2CCCN2C(=O)[C@H](Cc2ccccc2)NC1=O (some centres undefined)
inactive: T-47D breast 98.9% | BT-549 breast 109% | MDA-MB-435 melanoma 112% | SW-620 colon 105% | MCF7 breast 87.5% | HCT-116 colon 113% | HCC-2998 colon 106% | KM12 colon 121%

CC(=O)Nc1ccc2c(c1)c(NC(C)=O)nn2C(=O)Nc1ccc(Cc2ccccc2)cc1
inactive: T-47D breast 82.5% | BT-549 breast 43% | MDA-MB-435 melanoma 82.2% | SW-620 colon 102% | MCF7 breast 89.6% | HCT-116 colon 61% | HCC-2998 colon 78.8% | KM12 colon 85.9%

COc1cc(/C=N/N(C)C)ccc1O
inactive: T-47D breast 94.4% | BT-549 breast 105% | MDA-MB-435 melanoma 106% | SW-620 colon 90.7% | MCF7 breast 98.4% | HCT-116 colon 101% | HCC-2998 colon 107% | KM12 colon 103%

COc1ccc(Cl)cc1Nc1nc(C(F)(F)F)ccc1C(=O)N/N=C/c1cccnc1
inactive: T-47D breast 46.9% | BT-549 breast 47.1% | MDA-MB-435 melanoma 58.4% | SW-620 colon 47.5% | MCF7 breast 33.3% | HCT-116 colon 43.2% | HCC-2998 colon 53.6% | KM12 colon 59.5%

O=C(Cc1ccccc1)c1ccc(Cl)cc1
inactive: T-47D breast 91.1% | BT-549 breast 106% | MDA-MB-435 melanoma 94.3% | SW-620 colon 99% | MCF7 breast 95.6% | HCT-116 colon 93.2% | HCC-2998 colon 99% | KM12 colon 101%
